PubChem BioAssay AID1159580 (chemical genetic matrix, 2015)
Screen size: about 5,500 compounds; about 2,000 (36%) were called active. About 18% were inconclusive and are not listed. Cut-off read from the data, not from the text of the source: active = normalized growth mostly below about 0.91 (no sharp cut-off); inconclusive = no clear call, values can overlap the other calls; inactive = mostly above about 0.92. The list shows a part of the results.

Assay: chemical genetic growth profiling, strain panel (AID 1159580);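 note: tested at 20 µM; growth read once vehicle control cultures reached saturation at 30 °C; 1 = growth at the plate median or of vehicle wells; lower values mean less growth of the strain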
Conditions: growth OD

Measured: normalized growth

OC[C@H]1O[C@@H](O[C@H]2[C@H](O)[C@@H](O)[C@@H](O)O[C@@H]2CO)[C@H](O)[C@@H](O)[C@@H]1O
inactive: S. cerevisiae deletion strains, locus YJR075W, strain HOC1, active compounds read low 1.02 | S. cerevisiae deletion strains, locus YKL009W, strain mrt4, active compounds read low 1.1 | S. cerevisiae deletion strains, locus YKL068W, active compounds read low 1 | S. cerevisiae deletion strains, locus YKL085W, strain MDH1 (second series), active compounds read low 1.04 | S. cerevisiae deletion strains, locus YKL085W, strain MDH1, active compounds read low 1.04 | S. cerevisiae deletion strains, locus YKL160W, strain elf1, active compounds read low 1.02 | S. cerevisiae deletion strains, locus YKL190W, strain CNB1, active compounds read low 1.01 | S. cerevisiae deletion strains, locus YKR001C, strain vps1, active compounds read low 1.02 | S. cerevisiae deletion strains, locus YKR026C, strain gcn3, active compounds read low 0.992 | S. cerevisiae deletion strains, locus YKR091W, strain srl3, active compounds read low 1 | S. cerevisiae deletion strains, locus YLL001W, strain dnm1, active compounds read low 0.98 | S. cerevisiae deletion strains, locus YLL026W, active compounds read low 0.994 | S. cerevisiae deletion strains, locus YLL041C, strain sdh2, active compounds read low 1.02 | S. cerevisiae deletion strains, locus YLR027C, strain aat2, active compounds read low 1.01 | S. cerevisiae deletion strains, locus YLR039C, strain RIC1, active compounds read low 1.11 | S. cerevisiae deletion strains, locus YLR058C, strain SHM2, active compounds read low 1.02 | S. cerevisiae deletion strains, locus YLR102C, strain apc9, active compounds read low 1.02 | S. cerevisiae deletion strains, locus YLR113W, strain HOG1, active compounds read low 1.06 | S. cerevisiae deletion strains, locus YLR221C, strain rsa3, active compounds read low 0.98 | S. cerevisiae deletion strains, locus YLR258W, strain gsy2, active compounds read low 1.01 | S. cerevisiae deletion strains, locus YLR262C, strain YPT6 (second series), active compounds read low 1.04 | S. cerevisiae deletion strains, locus YLR262C, strain YPT6, active compounds read low 1.05 | S. cerevisiae deletion strains, locus YLR268W, strain sec22, active compounds read low 1.04 | S. cerevisiae deletion strains, locus YLR320W, strain mms22, active compounds read low 0.997 | S. cerevisiae deletion strains, locus YLR330W, strain CHS5, active compounds read low 1.02 | S. cerevisiae deletion strains, locus YLR342W, strain FKS1 (second series), active compounds read low 1.09 | S. cerevisiae deletion strains, locus YLR342W, strain FKS1, active compounds read low 1.01 | S. cerevisiae deletion strains, locus YLR357W, strain rsc2, active compounds read low 0.975 | S. cerevisiae deletion strains, locus YLR370C, strain arc18, active compounds read low 1.01 | S. cerevisiae deletion strains, locus YLR371W, strain rom2, active compounds read low 1.01 | S. cerevisiae deletion strains, locus YLR384C, strain iki3, active compounds read low 0.992 | S. cerevisiae deletion strains, locus YLR418C, strain cdc73, active compounds read low 0.975 | S. cerevisiae deletion strains, locus YML016C, strain PPZ1, active compounds read low 1.01 | S. cerevisiae deletion strains, locus YML032C, strain rad52, active compounds read low 1 | S. cerevisiae deletion strains, locus YML120C, strain ndi1, active compounds read low 1.01 | S. cerevisiae deletion strains, locus YML124C, strain tub3, active compounds read low 1.01 | S. cerevisiae deletion strains, locus YMR058W, strain fet3, active compounds read low 1 | S. cerevisiae deletion strains, locus YMR078C, strain ctf18, active compounds read low 1.01 | S. cerevisiae deletion strains, locus YMR125W, strain sto1, active compounds read low 0.993 | S. cerevisiae deletion strains, locus YMR129W, active compounds read low 1.01 | S. cerevisiae deletion strains, locus YMR205C, strain PFK2, active compounds read low 1.01 | S. cerevisiae deletion strains, locus YMR223W, strain ubp8, active compounds read low 0.993 | S. cerevisiae deletion strains, locus YMR231W, strain pep5, active compounds read low 0.992 | S. cerevisiae deletion strains, locus YMR263W, strain SAP30, active compounds read low 1.01 | S. cerevisiae deletion strains, locus YMR307W, strain GAS1, active compounds read low 1.07 | S. cerevisiae deletion strains, locus YNL067W, strain RPL9B, active compounds read low 1.02 | S. cerevisiae deletion strains, locus YNL071W, strain lat1, active compounds read low 1.02 | S. cerevisiae deletion strains, locus YNL153C, strain GIM3, active compounds read low 1.01 | S. cerevisiae deletion strains, locus YNL183C, strain NPR1, active compounds read low 0.968 | S. cerevisiae deletion strains, locus YNL209W, strain ssb2, active compounds read low 1.01 | S. cerevisiae deletion strains, locus YNL233W, strain BNI4, active compounds read low 1.01 | S. cerevisiae deletion strains, locus YNL248C, strain rpa49, active compounds read low 0.98 | S. cerevisiae deletion strains, locus YNL250W, strain rad50, active compounds read low 1.03 | S. cerevisiae deletion strains, locus YNL271C, strain bni1, active compounds read low 1.02 | S. cerevisiae deletion strains, locus YNL298W, strain CLA4, active compounds read low 0.999 | S. cerevisiae deletion strains, locus YNL307C, strain MCK1, active compounds read low 1.02 | S. cerevisiae deletion strains, locus YNL322C, strain KRE1 (second series), active compounds read low 0.996 | S. cerevisiae deletion strains, locus YNL322C, strain KRE1, active compounds read low 1.02 | S. cerevisiae deletion strains, locus YNR049C, strain mso1, active compounds read low 0.998 | S. cerevisiae deletion strains, locus YNR052C, strain pop2, active compounds read low 1.01 | S. cerevisiae deletion strains, locus YOL006C, strain TOP1, active compounds read low 1.15 | S. cerevisiae deletion strains, locus YOL012C, strain htz1 1.74 | S. cerevisiae deletion strains, locus YOL147C, strain pex11, active compounds read low 1.01 | S. cerevisiae deletion strains, locus YOR001W, strain rrp6, active compounds read low 0.988 | S. cerevisiae deletion strains, locus YOR061W, strain CKA2, active compounds read low 1.03 | S. cerevisiae deletion strains, locus YOR069W, strain VPS5, active compounds read low 1.01 | S. cerevisiae deletion strains, locus YOR070C, strain gyp1, active compounds read low 1 | S. cerevisiae deletion strains, locus YOR080W, strain dia2, active compounds read low 0.988 | S. cerevisiae deletion strains, locus YOR083W, strain WHI5, active compounds read low 1.06 | S. cerevisiae deletion strains, locus YOR106W, strain vam3, active compounds read low 1.04 | S. cerevisiae deletion strains, locus YOR136W, strain idh2, active compounds read low 1.01 | S. cerevisiae deletion strains, locus YOR144C, strain elg1, active compounds read low 1 | S. cerevisiae deletion strains, locus YOR184W, strain ser1, active compounds read low 1.02 | S. cerevisiae deletion strains, locus YOR231W, strain MKK1, active compounds read low 1 | S. cerevisiae deletion strains, locus YOR265W, strain rbl2, active compounds read low 1 | S. cerevisiae deletion strains, locus YOR270C, strain vph1, active compounds read low 1.13 | S. cerevisiae deletion strains, locus YOR290C, strain snf2, active compounds read low 1.03 | S. cerevisiae deletion strains, locus YOR316C, strain cot1, active compounds read low 1.02 | S. cerevisiae deletion strains, locus YPL051W, strain arl3, active compounds read low 0.992 | S. cerevisiae deletion strains, locus YPL078C, strain atp4, active compounds read low 1.01 | S. cerevisiae deletion strains, locus YPL106C, strain sse1, active compounds read low 1.02 | S. cerevisiae deletion strains, locus YPL240C, strain hsp82, active compounds read low 1 | S. cerevisiae deletion strains, locus YPL241C, strain CIN2, active compounds read low 1 | S. cerevisiae deletion strains, locus YPL256C, strain CLN2, active compounds read low 0.975 | S. cerevisiae deletion strains, locus YPR119W, strain clb2, active compounds read low 1.01 | S. cerevisiae deletion strains, locus YPR141C, strain kar3, active compounds read low 1 | S. cerevisiae deletion strains, locus YPR163C, strain tif3, active compounds read low 1 | S. cerevisiae deletion strains, locus YPR167C, strain met16, active compounds read low 1.02 | S. cerevisiae deletion strains, strain wtn01, active compounds read low 1.06 | S. cerevisiae strains, strain wild type, active compounds read low 1.02
